High-throughput results deposited in PubChem by National Center for Advancing Translational Sciences (NCATS).
ALDH1A1 inh: qHTS Assay for Inhibitors of Aldehyde Dehydrogenase 1 (ALDH1A1) | AID 1030, 2008 | Potency, µM (series often up to 75.3 µM), usual class: inhibitors | Purified ALDH1A1, NADH fluorescence, propionaldehyde substrate | Aldehyde dehydrogenase 1A1 (Homo sapiens), P00352 | hit rate 7.3% among 220,000
HPGD inh: qHTS Assay for Inhibitors of HPGD (15-Hydroxyprostaglandin Dehydrogenase). 15-hydroxyprostaglandin dehydrogenase [NAD(+)] (Homo sapiens), P15428. purified HPGD, NADH fluorescence kinetic, PGE2 substrate. Potency, µM, most hits filed as inhibitors. hit rate 4.3% among 150,000. AID 894, 2007
Target sequence (P15428 whole entry, looked up): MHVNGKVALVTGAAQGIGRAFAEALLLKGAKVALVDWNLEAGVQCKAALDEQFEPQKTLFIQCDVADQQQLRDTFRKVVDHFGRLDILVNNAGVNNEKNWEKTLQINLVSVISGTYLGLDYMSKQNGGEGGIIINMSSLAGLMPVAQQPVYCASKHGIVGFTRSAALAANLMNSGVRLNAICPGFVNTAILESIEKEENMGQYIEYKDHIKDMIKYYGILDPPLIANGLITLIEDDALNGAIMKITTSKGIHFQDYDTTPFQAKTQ
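20 nM HPGD preincubated 15 min at room temperature with compound in 50 mM Tris-HCl pH 8, 0.01% Tween 20. Started with 1 mM NAD+ and 30 uM prostaglandin E2; NADH fluorescence (360/450 nm) read 5 times over 30-s intervals, last minus first.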
JMJD2E inh: qHTS Assay for Inhibitors of Human Jumonji Domain Containing 2E (JMJD2E). AID 2147, 2009. Potency, µM (highest dose often 57.1 µM), actives largely listed as inhibitors. Lysine-specific demethylase 4E (Homo sapiens), B2RXH2. hit rate 1.6% among 230,000. JMJD2E catalytic domain, FDH-coupled NADH fluorescence (FDH is formaldehyde dehydrogenase); further: nearly all actives have a fitted effect of over 50% in size
Target sequence (B2RXH2 1-337 limits assumed): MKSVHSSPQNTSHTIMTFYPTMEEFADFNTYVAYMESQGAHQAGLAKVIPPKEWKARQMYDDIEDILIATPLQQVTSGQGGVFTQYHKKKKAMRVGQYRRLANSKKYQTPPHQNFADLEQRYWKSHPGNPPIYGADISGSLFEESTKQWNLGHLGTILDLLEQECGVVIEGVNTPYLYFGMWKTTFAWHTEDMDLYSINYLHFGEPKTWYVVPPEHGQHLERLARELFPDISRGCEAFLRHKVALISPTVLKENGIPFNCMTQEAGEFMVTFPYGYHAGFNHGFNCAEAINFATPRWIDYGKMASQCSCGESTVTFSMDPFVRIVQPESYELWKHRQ
PNC inhibitor: High Content Assay for Compounds that inhibit the Assembly of the Perinucleolar Compartment | PC3M PTB-GFP, PNC prevalence imaging, 16 h; hits give low values | activity change (PNC), negative = inhibition, % at 10 µM | hit rate 3.1% among 140,000 | AID 2417, 2010;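 active means readout at or below -70, meaning at least 70% loss of cells showing the perinucleolar compartment, a nuclear body marking cancer cells; inconclusive means readout between -30 and a set limit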
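Compounds are pinned in duplicate onto adhered PC3M cells stably expressing GFP-tagged PTB and incubated 16 h at 37 C. Cells are then fixed, nuclei stained with Hoechst, and PNC-positive cells counted.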
Each line names hits and unclear results; the compound was inactive in the other large screens. Most compounds without a hit are left out; they make up all but 11% or so of the library. Unless noted, the call rests on the fitted dose curve; in most records, active means well fitted inhibition curve with a large enough effect (not every such curve was filed as active); inconclusive means small, poorly fitted or top-dose-only effect, or another doubt; inactive means no such curve, though single readings can be large or run the other way.

CCOC(=O)N1CCN(C(=O)CSCC(=O)Nc2nc(-c3ccc(-c4ccccc4)cc3)cs2)CC1	ALDH1A1 inh inconclusive, JMJD2E inh 35µM
NS(=O)(=O)c1ccc(CNS(=O)(=O)c2ccc(Cl)nc2)cc1	ALDH1A1 inh 22µM (no result: HPGD inh, PNC inhibitor)
Cc1ccc(/C=C/C(=O)N2CC(=O)Nc3ccccc32)o1	ALDH1A1 inh 20µM, JMJD2E inh inconclusive (no result: HPGD inh, PNC inhibitor)
CCCCOc1ccc(C(O)(CC)CCN2CCOCC2)cc1 (stereo not given)	ALDH1A1 inh 7.9µM, PNC inhibitor inconclusive
N=C1S/C(=C\c2ccco2)C(=O)N1c1ccc2c(c1)OCO2	ALDH1A1 inh inconclusive (no result: HPGD inh, PNC inhibitor)
CCn1c(CNc2cccc(C(F)(F)F)c2)n[nH]c1=S	none (no result: HPGD inh, PNC inhibitor)
c1ccc(-n2c(SCc3nc(-c4cccs4)no3)nnc2-c2ccco2)cc1	ALDH1A1 inh 7.1µM, HPGD inh 32µM, JMJD2E inh inconclusive, PNC inhibitor inconclusive
CCOc1cc(/C=N/NC(N)=O)cc(Br)c1OCc1ccccc1F	PNC inhibitor -92
O=c1[nH]n(-c2cccc3cccnc23)c(=O)c2ccccc12	HPGD inh 25µM
CC(C)CNC(=O)CSc1nnc(-c2cccc(S(=O)(=O)N3CCCCC3)c2)o1	PNC inhibitor -128
CN1CC(O)C2=CC(=O)C(=O)C=C21 (stereo not given)	none (no result: HPGD inh, JMJD2E inh, PNC inhibitor)
Cc1cc(C)n2nc(N)c(N=Nc3ccc(Cl)cc3)c2n1	none
Cc1ccc(CNC(=O)C2CCC(=O)N2CCc2ccccc2)cc1 (stereo not given)	ALDH1A1 inh inconclusive, PNC inhibitor inconclusive
CN1CCN(S(=O)(=O)c2ccc3[nH]c(=O)oc3c2)CC1	none
CSc1ccc(S(=O)(=O)NCc2ccccc2Cl)cc1	ALDH1A1 inh inconclusive, HPGD inh 22µM
O=c1c(C/C=C/c2ccccc2)c(O)ccn1CCc1c[nH]c2ccccc12	ALDH1A1 inh 39.8µM (no result: HPGD inh, PNC inhibitor)
COC(=O)C(C(=O)OC)[C@@H]1O[C@@]23COC=C[C@]2(C)[C@H]3c2ccccc21	none (no result: PNC inhibitor)
Cc1occc1C(=O)NNC(=O)Nc1ccc([N+](=O)[O-])cc1	ALDH1A1 inh 14µM (no result: HPGD inh, PNC inhibitor)
COc1ccccc1C1C(C(=O)c2sc(C)nc2C)=C(O)C(=O)N1CCN1CCOCC1 (stereo not given)	ALDH1A1 inh inconclusive (no result: HPGD inh)
S=C(NCc1ccco1)Nc1ccc(Cl)cc1	ALDH1A1 inh inconclusive, HPGD inh 18µM
Cc1sc2nc(SCC(=O)NCc3ccco3)[nH]c(=O)c2c1C	HPGD inh 7.94µM
Cc1ccc(O)c(C(=O)c2coc(=N)c(C(=O)NC(C)C)c2)c1	ALDH1A1 inh inconclusive, HPGD inh 17.8µM
Cc1ccc2[nH]c3c(c2c1)CN(C(=O)CN1CCCc2ccccc21)CC3	ALDH1A1 inh 2.8µM, HPGD inh 22µM, JMJD2E inh inconclusive
CS(=O)(=O)N1CCN(c2ccc([N+](=O)[O-])c(NCc3ccccc3)c2)CC1	none
CCn1c2ccccc2c2cc(NC(=O)CC(C)=O)ccc21	JMJD2E inh inconclusive
CCC(CC)c1nnc(NC(=O)C2=NNC(=O)CC2)s1	none (no result: HPGD inh, PNC inhibitor)
CCc1ccc(NC(=O)CSCCO)cc1	HPGD inh 20µM
O=[N+]([O-])c1ccc(N2CCN(C(=S)Nc3ccccc3)CC2)cc1	ALDH1A1 inh 1.4µM (no result: HPGD inh, PNC inhibitor)
COC(=O)c1ccc(NC(=S)NCCC2=CCCCC2)cc1	ALDH1A1 inh inconclusive, PNC inhibitor inconclusive
Cc1nc2cccc([N+](=O)[O-])c2n1CCCN(C)C	ALDH1A1 inh inconclusive (no result: JMJD2E inh, PNC inhibitor)
Cc1cc(/C=C(\C#N)C(=O)Nc2ccc(Cl)cc2)c(C)n1-c1ccc(N2CCOCC2)c([N+](=O)[O-])c1	ALDH1A1 inh inconclusive, PNC inhibitor inconclusive
COc1cc(NC2CCCCC2O)c2nc(-c3ccc(Cl)cc3)ccc2c1 (stereo not given)	JMJD2E inh 22µM (no result: ALDH1A1 inh, HPGD inh, PNC inhibitor)
CC1CCc2c(sc3nc(SCC(=O)NCc4ccco4)nc(N)c23)C1 (stereo not given)	HPGD inh 14µM, JMJD2E inh inconclusive
CC(=O)c1ccc(NC(=O)c2cc3nc4c(c(C(F)(F)F)n3n2)CCCC4)cc1	ALDH1A1 inh inconclusive
Clc1ccc(C2=NNC(=NCC3CCCO3)SC2)cc1 (stereo not given)	ALDH1A1 inh 8.9µM, HPGD inh inconclusive
O=C1c2ccccc2C(=O)N1Cc1ccco1	none
Cc1ccccc1OCC(=O)Nc1cccc(N(C)S(C)(=O)=O)c1	none
CCN1CCN(c2cc3c(cc2F)c(=O)c(C(=O)O)cn3C2CC2)CC1	ALDH1A1 inh inconclusive, HPGD inh inconclusive, JMJD2E inh inconclusive, PNC inhibitor -115
COC(=O)C1CCN(C(=O)COc2ccc(Cl)cc2)CC1	none
O=C(CSc1nnc(COc2cccc3cccnc23)o1)N1CCN(C(=O)c2ccco2)CC1	JMJD2E inh inconclusive, PNC inhibitor -100.0
Cc1onc(-c2ccccc2)c1C(=O)N=C(N)c1ccc(C(F)(F)F)cc1	none (no result: HPGD inh, PNC inhibitor)
O=C(/C=C/c1ccccc1)OCc1cnc(Cl)s1	none (no result: HPGD inh, PNC inhibitor)
CCOC(=O)C1=C(NC(=S)NC(=O)c2ccccc2)c2ccccc2CC1(C)CC (stereo not given)	ALDH1A1 inh 12.6µM, PNC inhibitor inconclusive
CC1CCN(C(=O)c2ccc3c(c2)OCCO3)CC1	HPGD inh 0.398µM, PNC inhibitor inconclusive
COC(=O)CCCC1=CC2=C(c3ccccc3)C(=O)C(C)(OC(=O)C3CCCC3)C(=O)C2=CN1CCc1c[nH]c2ccccc12 (stereo not given)	ALDH1A1 inh 3.2µM, JMJD2E inh inconclusive (no result: PNC inhibitor)
C=CCSSSCC=C	ALDH1A1 inh 13µM, HPGD inh 28µM (no result: PNC inhibitor)
COC(=O)c1ccc(CSc2nc(N3CCOCC3)c3c(c2C#N)CC(C)(C)OC3)o1	ALDH1A1 inh 1.26µM, PNC inhibitor inconclusive
CC(C)(C)n1ncc2c(=O)n(Cc3cccc(Cl)c3)cnc21	none (no result: HPGD inh, PNC inhibitor)
COc1cc(/C=C/C(=O)c2ccc(NS(=O)(=O)c3ccc(C)cc3)cc2)cc(OC)c1O	ALDH1A1 inh 22µM, JMJD2E inh inconclusive
O=S(=O)(c1ccccc1)N1CCN(c2nnc(-c3ccccc3)c3ccccc23)CC1	none (no result: HPGD inh, PNC inhibitor)
CCCCn1c(-c2csc3c2CCCC3)n[nH]c1=S	ALDH1A1 inh inconclusive, HPGD inh 15.8µM
Nc1ccc(C(=O)c2ccccc2C(=O)O)cc1Cl	PNC inhibitor -107.2
O=Cc1ccccc1OS(=O)(=O)c1ccccc1	ALDH1A1 inh 13µM
COc1ccc(C(=O)NCCN2C(=O)S/C(=C\c3cccnc3)C2=O)c(OC)c1OC	none
N#Cc1c(C(F)(F)F)cc(-c2ccc(Cl)c(Cl)c2)nc1SCCN1CCOCC1	HPGD inh 25µM
COCCN(C(=O)CCc1ccccc1OC)c1nnc(-c2cccnc2)s1	JMJD2E inh inconclusive (no result: HPGD inh, PNC inhibitor)
Cc1ccc(OCCOc2ccc(Cl)cc2Cl)c([N+](=O)[O-])n1	HPGD inh 31.6µM
